Results on eight molecules are retold here after PubChem BioAssay (Tox21).

A short description of experiment [1]: qHTS assay to identify small molecule agonists of the sonic hedgehog signaling (Shh) pathway (AID 1259368; calls by dose curve;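 note: NIH/3T3-derived 3T3Gli1-Luc cells carrying a stable Gli1-driven firefly luciferase reporter; series mostly up to about 92 µM; nearly all actives have a fitted effect of over 15% in size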). Put shortly:
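NIH/3T3-derived 3T3Gli1-Luc cells with stably integrated Gli1-driven firefly luciferase, 2,000 cells/well, compounds added after 4 hr. Incubated 24 hr at 37C, 5% CO2; luminescence read after 30 min with luciferase reagent at room temperature.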
A general note: In qHTS, concentration-response curves come from the screen itself.

Experiment [2] can be described thus: qHTS assay to identify small molecule antagonists of the sonic hedgehog signaling (Shh) pathway (AID 1259369; calls by dose curve; note: nearly all actives have a fitted effect of over 45% in size; note: potency is the fitted concentration of half-maximal effect). Put shortly:
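NIH/3T3-derived Gli1-Luc reporter cells plated 4 h, dosed with compound, then stimulated with conditioned medium for 24 h at 37 C. Firefly luciferase luminescence read after 30 min with detection reagent at room temperature.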

Experiment [3] concerns the target Estrogen receptor beta (Homo sapiens) (UniProt Q92731). Briefly: qHTS assay to identify small molecule agonists of the estrogen receptor beta (ER-beta) signaling pathway (AID 1259377; active = well fitted activation curve with a large enough effect in the signal ratio in the repeat runs, not every such curve was filed as active; the % refers to the signal ratio). Put shortly: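 In HEK293T cells bearing a UAS-beta-lactamase reporter under ER-beta control, DMSO-delivered compounds were incubated for 16 hr at 37C. Activity was detected as fluorescence 2 hours after LiveBLAzer B/G FRET substrate addition.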

Experiment [4] shares this target. Briefly: qHTS assay to identify small molecule antagonists of the estrogen receptor beta (ER-beta) signaling pathway (AID 1259378; active = well fitted inhibition curve with a large enough effect in the signal ratio in the repeat runs, not every such curve was filed as active; the % refers to the signal ratio). The procedure, abridged: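 Antagonist mode: compounds added to beta-lactamase reporter HEK293T ER-beta-UAS cells stimulated with E2 (1nM final), 16 hr at 37C. LiveBLAzer B/G FRET substrate, 2 hours room temperature, fluorescence read-out.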

Experiment [5] can be described thus: qHTS assay to identify small molecule agonists of the androgen receptor (AR) signaling pathway in the presence of an antagonist - cell viability counter screen (AID 1259379).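 Note: MDA-kb2 human breast cancer cells carrying an MMTV luciferase reporter; series mostly up to about 92 µM; nearly all actives have a fitted effect of over 25% in size.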 Put shortly: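 MDA-kb2 cells (MMTV-luciferase, AR/GR), 3,000/well, 5 h attachment, then 3.0 µM nilutamide (final) and compounds at 15 concentrations. Viability by CellTiter-Fluor fluorescence after 16 h at 37 °C, 0% CO2, in the reporter wells.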

Experiment [6] in a line: qHTS assay to identify small molecule agonists of the estrogen receptor beta (ER-beta) signaling pathway - cell viability counter screen (AID 1259380). Note: nearly all actives have a fitted effect of over 30% in size. The procedure, abridged:
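ER-beta-UAS-bla HEK293T cells in medium with 2% charcoal-stripped FBS, pre-incubated 6 hr, then treated 16 hr at 37C. Cytotoxicity read in the same wells by CellTiter-Glo luminescence after 30 min at room temperature.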

Experiment [7] is described as follows: qHTS assay to identify small molecule antagonists of the estrogen receptor beta (ER-beta) signaling pathway - cell viability counter screen (AID 1259382).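 Note: HEK293T cells carrying ER-beta-UAS-bla reporter stimulated with estradiol; series mostly up to about 92 µM; nearly all actives have a fitted effect of over 55% in size.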 The procedure, abridged:
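ER-beta-UAS-bla HEK293T cells in 2% charcoal-stripped FBS medium, treated with compound plus 1 nM 17-beta-estradiol for 16 h at 37C. Viability read by CellTiter-Glo luminescence after 30 min at room temperature in the same wells.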

In experiment [8] the target is Estrogen receptor (Homo sapiens) (UniProt P03372). The experiment in a line: qHTS assay to identify small molecule agonists of the estrogen receptor alpha (ER-alpha) signaling pathway in the presence of an antagonist (AID 1259383; calls by dose curve; note: top concentration of the series differs between compounds; nearly all actives have a fitted effect of over 15% in size). The procedure, abridged: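 VM7Luc4E2 cells express endogenous full-length ER-alpha with an ERE-luciferase reporter and were hormone-deprived for 5 days. Compounds at 15 concentrations were added with 10.0nM ICI-182,780 for 22hr at 37C. Luminescence was read with ONE-Glo.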
Estrogen receptor (Homo sapiens), sequence (P03372 whole entry, looked up): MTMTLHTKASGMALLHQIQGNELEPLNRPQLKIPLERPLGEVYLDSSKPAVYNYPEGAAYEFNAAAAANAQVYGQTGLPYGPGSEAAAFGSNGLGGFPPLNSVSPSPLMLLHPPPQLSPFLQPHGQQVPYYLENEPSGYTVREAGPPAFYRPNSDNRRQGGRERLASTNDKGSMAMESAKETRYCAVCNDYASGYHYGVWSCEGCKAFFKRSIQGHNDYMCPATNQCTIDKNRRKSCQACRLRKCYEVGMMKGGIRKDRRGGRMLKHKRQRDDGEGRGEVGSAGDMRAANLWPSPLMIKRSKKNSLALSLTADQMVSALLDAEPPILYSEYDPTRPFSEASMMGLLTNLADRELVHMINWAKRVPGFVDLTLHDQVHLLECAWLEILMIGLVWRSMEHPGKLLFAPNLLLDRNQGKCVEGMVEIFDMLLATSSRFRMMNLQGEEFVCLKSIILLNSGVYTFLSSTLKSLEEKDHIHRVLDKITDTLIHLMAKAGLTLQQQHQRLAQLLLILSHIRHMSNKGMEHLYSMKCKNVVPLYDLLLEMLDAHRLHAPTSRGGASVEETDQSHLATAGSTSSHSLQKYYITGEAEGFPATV

Experiment [9] is described as follows: qHTS assay to identify small molecule agonists or antagonists of the thyroid stimulating hormone receptor (TSHR) signaling pathway - wild type cell line counter screen (AID 1259384; calls by dose curve). Put shortly:
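Counter screen in untransfected Hek293: compounds (15-point titration, triplicate) plus phosphodiesterase inhibitor Ro20-1724 added after 18 h plating; 30 min RT. Intracellular cAMP via competitive d2/cryptate immunoassay, 1 h incubation.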

Experiment [10] has as its target Thyrotropin receptor (Homo sapiens) (UniProt P16473). Briefly: qHTS assay to identify small molecule antagonists of the thyroid stimulating hormone receptor (TSHR) signaling pathway (AID 1259385; calls by dose curve; note: nearly all actives have a fitted effect of over 20% in size). The procedure, abridged: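 Antagonist mode: compound-treated TSHR-expressing HEK293 cells were stimulated with 1.5 ng/mL TSH (final) in presence of Ro20-1724 for 30 min at RT. HTRF cAMP detection after 1 h; each compound tested at 15 concentrations, triplicate.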

Experiment [11] is described as follows: qHTS assay to identify small molecule agonists of the estrogen receptor alpha (ER-alpha) signaling pathway in the presence of an antagonist - cell viability counter screen (AID 1259386).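 Note: series mostly up to about 92 µM; cells exposed to compounds for 22 h at 37 °C before the viability read; nearly all actives have a fitted effect of over 30% in size.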 Put shortly:
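Cell viability in VM7Luc4E2 cells (endogenous full-length ER-alpha) measured by CellTiter-Fluor fluorescence in the same wells as the luciferase screen. Cells pre-cultured 5 days in charcoal-stripped serum, then treated 22 h with compounds at 15 concentrations plus 10.0nM ICI-182,780.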

In experiment [12] the target is Progesterone receptor (Homo sapiens) (UniProt P06401). Briefly: qHTS assay to identify small molecule agonists of the progesterone receptor (PR) signaling pathway (AID 1346784; calls by dose curve; note: nearly all actives have a fitted effect of over 30% in size; note: potency is the fitted concentration of half-maximal effect). The procedure, abridged: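 Using charcoal-stripped serum (2%) to limit endogenous steroids, PR-UAS-bla HEK 293T cells received compounds for 16 hr at 37C after 6 hr plating; beta-lactamase FRET fluorescence was recorded following 2 hr substrate loading at room temperature.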
Progesterone receptor (Homo sapiens), sequence (P06401 whole entry, looked up): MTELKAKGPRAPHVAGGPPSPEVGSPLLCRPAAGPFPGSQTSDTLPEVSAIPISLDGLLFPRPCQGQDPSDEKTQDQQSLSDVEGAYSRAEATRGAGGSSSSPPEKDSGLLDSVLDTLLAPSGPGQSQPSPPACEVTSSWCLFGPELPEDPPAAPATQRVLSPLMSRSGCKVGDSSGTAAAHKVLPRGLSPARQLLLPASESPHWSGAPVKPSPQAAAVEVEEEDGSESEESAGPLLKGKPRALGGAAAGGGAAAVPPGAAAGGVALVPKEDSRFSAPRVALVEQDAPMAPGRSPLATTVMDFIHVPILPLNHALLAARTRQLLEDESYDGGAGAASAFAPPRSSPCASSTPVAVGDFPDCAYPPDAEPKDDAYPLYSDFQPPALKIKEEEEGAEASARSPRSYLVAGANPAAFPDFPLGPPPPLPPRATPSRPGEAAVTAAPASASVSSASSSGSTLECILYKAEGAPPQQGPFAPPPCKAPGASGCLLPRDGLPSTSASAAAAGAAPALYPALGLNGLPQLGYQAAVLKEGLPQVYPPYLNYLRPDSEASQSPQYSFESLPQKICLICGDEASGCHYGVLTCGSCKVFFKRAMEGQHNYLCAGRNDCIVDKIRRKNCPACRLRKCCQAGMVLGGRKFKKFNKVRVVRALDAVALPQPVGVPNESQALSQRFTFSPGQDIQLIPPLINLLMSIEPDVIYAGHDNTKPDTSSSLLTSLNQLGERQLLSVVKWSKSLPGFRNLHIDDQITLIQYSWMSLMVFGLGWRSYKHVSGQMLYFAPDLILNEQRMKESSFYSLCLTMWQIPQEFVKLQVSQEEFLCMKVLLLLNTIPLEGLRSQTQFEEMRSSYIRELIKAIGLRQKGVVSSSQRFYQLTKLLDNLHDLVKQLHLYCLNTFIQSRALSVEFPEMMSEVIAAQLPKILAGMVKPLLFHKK

For experiment [13] the target is unchanged. The experiment in a line: qHTS assay to identify small molecule antagonists of the progesterone receptor (PR) signaling pathway (AID 1346795; active = well fitted inhibition curve with a large enough effect in the signal ratio in the repeat runs, not every such curve was filed as active; the % refers to the signal ratio). Put shortly:
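Inhibition of R5020-induced (1 nM final) beta-lactamase reporter signal in PR-UAS-bla HEK293T cells was scored by FRET fluorescence after overnight (16 hr) compound treatment.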

Experiment [14] can be described thus: qHTS assay to identify small molecule agonists of the progesterone receptor (PR) signaling pathway - cell viability counter screen (AID 1346799; calls by dose curve; note: nearly all actives have a fitted effect of over 45% in size). The procedure, abridged:
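Cytotoxicity in PR-bla HEK293T cells: 16 h compound, 37C; CellTiter-Glo added post-FRET read; luminescence after 30 min RT.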

Experiment [15] is described as follows: qHTS assay to identify small molecule antagonists of the TGF-beta/Smad signaling pathway - cell viability counter screen (AID 1346824). Note: nearly all actives have a fitted effect of over 50% in size. The procedure, abridged: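 Cytotoxicity counter-screen run in the same wells as the beta-lactamase Smad reporter read: CellTiter-Glo luminescence after 30 min at room temperature. HEK 293T SBE-bla cells had 5 hr compound exposure at 37 C with TGF-beta1 (0.25 ng/mL stock).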

Experiment [16] can be described thus: qHTS assay to identify small molecule agonists of the TGF-beta/Smad signaling pathway - cell viability counter screen (AID 1346829). Note: top concentration of the series differs between compounds; nearly all actives have a fitted effect of over 45% in size. The procedure, abridged: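 Cytotoxicity counter screen: CellTiter-Glo luminescence (30 min, room temperature) measured in the SBE-bla HEK 293T reporter wells after 5 hr compound treatment at 37 C and the 2 hr substrate step.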

A short description of experiment [17]: qHTS assay to identify small molecule agonists of the TGF-beta/Smad signaling pathway (AID 1346859; active = well fitted activation curve with a large enough effect in the signal ratio in the repeat runs, not every such curve was filed as active; the % refers to the signal ratio; note: series mostly up to about 77 µM). Put shortly: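 Stable Smad binding element-beta-lactamase HEK 293T cells; 5 hr compound exposure at 37 C under 5% CO2; 2 hr room-temperature substrate step; fluorescence excited at 405 nm, collected at 460 nm and 530 nm.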
Experiment [18] has as its target Thyrotropin-releasing hormone receptor (Homo sapiens) (UniProt P34981). Briefly: qHTS assay to identify small molecule antagonists of the thyrotropin-releasing hormone receptor (TRHR) signaling pathway (AID 1346877; active = well fitted inhibition curve with a large enough effect in the repeat runs, not every such curve was filed as active; note: series mostly up to about 51 µM). Put shortly: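 TRHR-expressing HEK293 cells loaded with calcium dye for 2 h at 37 C; compounds pre-incubated 5 min at room temperature before TRH challenge at 1 nM final. Intracellular calcium fluorescence read kinetically for 3 min; 15 concentrations in triplicate.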

The nature of experiment [19]: qHTS assay to identify small molecule antagonists of the progesterone receptor (PR) signaling pathway - cell viability counter screen (AID 1346798). Note: series mostly up to about 92 µM; nearly all actives have a fitted effect of over 50% in size. Put shortly:
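ATP content as viability readout: CellTiter-Glo luminescence, 30 min room temperature, in PR-UAS-bla HEK293T cells after 16 hr compound/R5020 treatment at 37C and 5% CO2.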

For experiment [20], the target named is Androgen receptor (Homo sapiens) (UniProt P10275). Briefly: qHTS assay to identify small molecule agonists of the androgen receptor (AR) signaling pathway in the presence of an antagonist (AID 1259381; calls by dose curve; note: nearly all actives have a fitted effect of over 15% in size). Put shortly:
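MDA-kb2 cells carrying MMTV-luciferase (AR/GR responsive), 3,000 cells/well, co-treated with 3.0 uM nilutamide final. Compounds at 15 concentrations, 16 hr at 37C without CO2. Luciferase luminescence read after 30 min with ONE-Glo.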

SMILES strings stand for the structures. Results filed as inconclusive are left out. The source holds several records for some structures; these can differ, active in one and inactive in another. The source made the active and inactive calls. Unless noted, calls come from the whole dose curve; as a rule, active = well fitted curve in the direction sought with a large enough effect in the repeat runs; inconclusive = weak or mixed curves; inactive = no such curve, though single readings can be large; an effect the other way counts as inactive or inconclusive.

Thyrotropin receptor (Homo sapiens), sequence (P16473 whole entry, looked up): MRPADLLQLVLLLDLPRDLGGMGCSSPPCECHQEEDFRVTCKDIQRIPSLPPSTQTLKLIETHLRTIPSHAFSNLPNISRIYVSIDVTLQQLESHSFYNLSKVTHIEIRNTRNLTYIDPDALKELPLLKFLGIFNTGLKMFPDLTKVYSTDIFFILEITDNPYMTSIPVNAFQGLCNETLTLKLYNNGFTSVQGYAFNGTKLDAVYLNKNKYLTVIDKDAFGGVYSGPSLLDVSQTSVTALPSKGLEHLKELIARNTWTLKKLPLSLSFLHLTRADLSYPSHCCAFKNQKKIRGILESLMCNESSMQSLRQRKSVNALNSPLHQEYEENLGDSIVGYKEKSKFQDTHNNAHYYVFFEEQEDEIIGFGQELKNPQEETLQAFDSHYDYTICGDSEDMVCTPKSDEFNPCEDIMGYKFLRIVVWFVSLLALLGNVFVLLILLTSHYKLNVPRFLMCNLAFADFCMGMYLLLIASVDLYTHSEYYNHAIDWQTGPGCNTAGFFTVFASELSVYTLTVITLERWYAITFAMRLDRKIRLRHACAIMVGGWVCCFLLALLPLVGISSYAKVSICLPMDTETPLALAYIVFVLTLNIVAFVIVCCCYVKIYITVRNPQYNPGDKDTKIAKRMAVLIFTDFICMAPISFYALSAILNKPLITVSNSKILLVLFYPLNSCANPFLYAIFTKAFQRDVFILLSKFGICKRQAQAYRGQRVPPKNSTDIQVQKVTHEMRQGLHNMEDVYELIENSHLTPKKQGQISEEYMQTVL
Estrogen receptor beta (Homo sapiens), sequence (Q92731 whole entry, looked up): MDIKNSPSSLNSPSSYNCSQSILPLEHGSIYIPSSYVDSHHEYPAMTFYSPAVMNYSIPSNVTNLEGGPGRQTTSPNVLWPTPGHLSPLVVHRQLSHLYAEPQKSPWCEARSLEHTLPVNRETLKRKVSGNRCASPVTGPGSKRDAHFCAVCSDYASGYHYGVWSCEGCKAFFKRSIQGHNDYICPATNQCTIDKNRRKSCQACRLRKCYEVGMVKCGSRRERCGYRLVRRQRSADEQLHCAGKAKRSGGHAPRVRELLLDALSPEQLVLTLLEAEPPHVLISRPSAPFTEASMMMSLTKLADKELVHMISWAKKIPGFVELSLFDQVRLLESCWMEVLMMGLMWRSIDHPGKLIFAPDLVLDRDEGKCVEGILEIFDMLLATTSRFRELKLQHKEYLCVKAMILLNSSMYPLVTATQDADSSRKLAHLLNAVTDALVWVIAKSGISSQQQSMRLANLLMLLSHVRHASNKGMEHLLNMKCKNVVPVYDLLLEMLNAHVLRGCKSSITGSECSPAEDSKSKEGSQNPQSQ
Thyrotropin-releasing hormone receptor (Homo sapiens), sequence (P34981 whole entry, looked up): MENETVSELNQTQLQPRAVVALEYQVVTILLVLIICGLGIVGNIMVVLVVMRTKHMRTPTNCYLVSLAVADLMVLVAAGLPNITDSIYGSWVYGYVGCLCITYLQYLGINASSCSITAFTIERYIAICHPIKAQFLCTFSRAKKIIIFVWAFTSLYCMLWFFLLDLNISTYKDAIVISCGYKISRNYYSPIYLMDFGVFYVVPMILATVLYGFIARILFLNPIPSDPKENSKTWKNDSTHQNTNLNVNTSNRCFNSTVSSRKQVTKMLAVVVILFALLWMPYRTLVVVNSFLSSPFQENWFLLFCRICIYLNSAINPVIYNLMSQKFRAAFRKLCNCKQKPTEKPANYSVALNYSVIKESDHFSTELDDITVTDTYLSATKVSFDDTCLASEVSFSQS
Androgen receptor (Homo sapiens), sequence (P10275 whole entry, looked up): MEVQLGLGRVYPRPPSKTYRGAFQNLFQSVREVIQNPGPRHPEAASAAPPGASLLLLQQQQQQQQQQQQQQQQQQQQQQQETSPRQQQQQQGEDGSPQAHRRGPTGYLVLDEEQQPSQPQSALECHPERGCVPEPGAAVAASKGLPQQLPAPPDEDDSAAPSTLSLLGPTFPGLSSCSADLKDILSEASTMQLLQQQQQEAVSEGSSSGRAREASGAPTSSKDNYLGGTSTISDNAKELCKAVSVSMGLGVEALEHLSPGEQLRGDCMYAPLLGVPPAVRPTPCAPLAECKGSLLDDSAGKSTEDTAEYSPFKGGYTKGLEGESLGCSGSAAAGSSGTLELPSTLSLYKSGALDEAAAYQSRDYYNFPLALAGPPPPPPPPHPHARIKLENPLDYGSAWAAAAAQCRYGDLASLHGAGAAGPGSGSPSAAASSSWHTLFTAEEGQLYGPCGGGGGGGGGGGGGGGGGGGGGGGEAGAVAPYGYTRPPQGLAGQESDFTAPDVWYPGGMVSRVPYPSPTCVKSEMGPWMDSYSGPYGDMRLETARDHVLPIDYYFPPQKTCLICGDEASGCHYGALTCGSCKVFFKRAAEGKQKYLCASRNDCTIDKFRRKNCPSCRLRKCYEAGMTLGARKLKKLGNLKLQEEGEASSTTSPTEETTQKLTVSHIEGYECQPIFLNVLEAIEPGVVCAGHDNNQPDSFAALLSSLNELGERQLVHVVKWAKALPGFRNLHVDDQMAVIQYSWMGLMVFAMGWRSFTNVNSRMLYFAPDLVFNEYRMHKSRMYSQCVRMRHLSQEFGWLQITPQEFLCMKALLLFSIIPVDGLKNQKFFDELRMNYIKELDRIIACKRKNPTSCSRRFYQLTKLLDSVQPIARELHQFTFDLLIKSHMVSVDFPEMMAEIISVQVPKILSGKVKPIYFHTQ

On to `Cc1cccc(N)c1C`, for which the result in [1], in experiment [4], in [7], in experiment [8], in experiment [9] and in experiment [10] was inactive. Moreover, the molecule was classed as inactive in experiment [14], in experiment [17] and in [18]. Further, the Potency entry in [2], in [3], in experiment [5], in [6], in experiment [11] and in experiment [13] was “inactive” throughout. Besides, the Potency entry in [15] and in [16] was “inactive” in each case. For the same molecule, the Potency in experiment [12] is 15.9 µM (active) and inactive.
Consider `C=CC#N`, for which the result in experiment [1], in [7], in experiment [8], in experiment [9], in [10] and in experiment [14] was inactive. For the same molecule, the molecule was classed as inactive in experiment [17] and in [18]. Further, the Potency result in experiment [2], in experiment [3], in experiment [5], in [6], in [11] and in [12] was “inactive” in each case. For the same molecule, the Potency result in experiment [13], in experiment [15] and in experiment [16] was “inactive” in each case.
`CN(C)C(=O)Nc1cccc(C(F)(F)F)c1`: the call in experiment [1], in experiment [4], in [7], in experiment [9], in experiment [10] and in experiment [14] was inactive. For the same molecule, the call in experiment [18] was inactive. In addition, the Potency result in experiment [2], in experiment [3], in experiment [5], in experiment [6], in experiment [11] and in [12] was “inactive” each time. Further, the Potency entry in experiment [13], in experiment [19], in [15] and in [16] was “inactive” each time.
In the case of `CNC(=O)O/N=C/C(C)(C)S(C)(=O)=O`, the outcome in experiment [1], in experiment [20], in experiment [7], in [8], in experiment [14] and in [17] was inactive. For the same molecule, the outcome in experiment [18] was inactive. Also, the Potency entry in experiment [2], in experiment [3], in experiment [5], in experiment [6], in experiment [11] and in experiment [12] was “inactive” throughout. Also, the Potency result in experiment [13], in experiment [15] and in experiment [16] was “inactive” throughout.
On to `Nc1cccc(Cl)c1`, for which the outcome in experiment [1], in [7], in experiment [9], in experiment [10] and in experiment [14] was inactive. Also, the Potency result in experiment [2], in experiment [3], in experiment [5], in experiment [6], in [11] and in experiment [12] was “inactive” each time. The Potency result in [13], in experiment [19], in [15] and in experiment [16] was “inactive” throughout.
With `CNCC(O)c1ccc(O)cc1` (stereo not given), the molecule was classed as inactive in experiment [1], in experiment [7], in experiment [9], in [10], in experiment [14] and in experiment [17]. In experiment [18], the molecule was called inactive. Further, the Potency result in experiment [2], in experiment [3], in experiment [5], in experiment [6], in experiment [11] and in experiment [12] was “inactive” throughout. In addition, the Potency entry in experiment [13], in experiment [15] and in experiment [16] was “inactive” throughout.
On to `CCSC(=O)N1CCCCCC1`, for which the molecule was classed as inactive in experiment [1], in experiment [7], in experiment [9] and in experiment [10]. Further, the Potency result in experiment [2], in experiment [3], in experiment [5], in experiment [6], in [11] and in experiment [12] was “inactive” throughout. For the same molecule, the Potency entry in experiment [13], in experiment [19], in experiment [15] and in experiment [16] was “inactive” in each case.
In the case of `O=[N+]([O-])c1ccc(Cl)cc1`, the result in [1], in experiment [7], in experiment [9], in [10], in experiment [14] and in experiment [17] was inactive. The call in [18] was inactive. The Potency in [2] was 42.9 µM (active) and inactive. The Potency entry in experiment [3], in experiment [5], in [6], in [11], in experiment [12] and in [13] was “inactive” throughout. Moreover, the Potency result in [19], in experiment [15] and in experiment [16] was “inactive” in each case.
